PubChem BioAssay (EPA / NIEHS)
“And” between values parts separate entries of the source, which are not always exact repeats. Identical values can stand only once. Records with an inconclusive call do not appear. The source made the active and inactive calls. How the source made its calls, unless noted: active means hit-call score of the fitted dose curve at least 0.9, where 1 is the maximum; inconclusive means response in the unintended direction; inactive means score below 0.9.

How the values were obtained:
[1] = system: Thyroperoxidase (TPO), gene 54314; test: CCTE_Simmons_AUR_rTPO: CCTE's Amplex UltraRed Assay for Thyroperoxidase (TPO) Inhibition, Simmons Lab (AID 2283662);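 on AC50: potency for loss of signal meaning inhibition of peroxidase activity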
Procedure, shortened: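 Rat thyroid microsomes (5 ug protein) with 25 uM Amplex UltraRed and 300 uM H2O2 in 200 mM phosphate buffer, 30 min at 37C in dark; fluorescence 544/590 nm. Eight concentrations, 5 nM–87.5 uM final, 0.5% DMSO, triplicate biological replicates.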

[2] = CCTE_Simmons_CellTiterGLO_HEK293T: Viability Assessment in CCTE's Assays for Thyroperoxidase (TPO) Inhibition, Simmons Lab (AID 2283665);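 on AC50: cells exposed to compound for 24 h before readout; actives reduce ATP signal below DMSO vehicle meaning cytotoxicity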
Procedure, shortened: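 Cytotoxicity counter-screen: human HEK293T cells in low-serum (1% FBS) medium receive test chemical, 5 nM to 87.5 uM final, for 24 h; ATP is quantified by luciferase luminescence.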

[3] = STM_H9_OrnithineISnorm_perc: Stemina devTOX quickPredict H9 human embryonic stem cell (hESC)-based Assay for Ornithine (ORN) Metabolite Biomarker, Normalized (AID 2283712; active means hit-call score of the fitted dose curve at least 0.9, where 1 is the maximum; inactive means score below 0.9;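 further: ornithine released into spent medium during last day measured by mass spectrometry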)
Procedure, shortened: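 Cells: undifferentiated H9 hESC. Dosing: 72 h, media replaced every 24 h. Sample: final 24-h conditioned media, 40% acetonitrile. Read: UPLC-HRMS ornithine area vs 13C standard, % DMSO control.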

[4] = STM_H9_CystineISnorm_perc: Stemina devTOX quickPredict H9 human embryonic stem cell (hESC)-based Assay for Cystine (CYSS) Metabolite Biomarker, Normalized (AID 2283713; active means hit-call score of the fitted dose curve at least 0.9, where 1 is the maximum; inactive means score below 0.9)
Procedure, shortened: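 Secreted cystine was measured by UPLC-HRMS in H9 hESC medium after 72h compound exposure with 24-hourly replenishment. Values are standard-normalized areas relative to 0.1% DMSO.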

[5] = STM_H9_OrnCyssISnorm_ratio: Stemina devTOX quickPredict H9 human embryonic stem cell (hESC)-based Assay for Ornithine (ORN):Cystine (CYSS) Ratio (AID 2283714)
Procedure, shortened: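 Undifferentiated H9 hESCs exposed 72 h, media and compound replaced every 24 h; final 24-h conditioned media deproteinized and analysed by UPLC-HRMS against C13 spike-ins. Value is the internal-standard-normalized ORN/CYSS ratio versus 0.1% DMSO.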

[6] = Tanguay_ZF_120hpf_OTIC_legacy: (Legacy) Oregon State University Tanguay Lab 120 Hour Post-fertilization zebrafish Assay for Otic Vesicle Malformation (AID 2283639)
Procedure, shortened: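 Otic vesicle malformation is read as a yes/no morphology call at 120 hpf. Exposure is static at 28C with 0.64% (vol/vol) DMSO; embryos that die are excluded from non-mortality endpoints.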

[7] = Tanguay_ZF_120hpf_PE_legacy: (Legacy) Oregon State University Tanguay Lab 120 Hour Post-fertilization zebrafish Assay for Pericardial Edema (AID 2283640);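 on AC50: potency for increased incidence of pericardial edema versus DMSO baseline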
Procedure, shortened: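 Embryos from wild-type 5D adults were staged, then dosed in 0.64% DMSO. They were kept sealed in the dark at 28C until 120 hpf. Pericardial edema was then recorded as present or absent.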

[8] = Tanguay_ZF_120hpf_BRAI_legacy: (Legacy) Oregon State University Tanguay Lab 120 Hour Post-fertilization zebrafish Assay for Brain Malformation (AID 2283641)
Procedure, shortened: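 Wild-type 5D larvae, static waterborne exposure to 120 hpf, 28C, 0.64% v/v DMSO. Brightfield scoring of brain defects, binary; dead embryos excluded. Positive ctrl 5uM trimethyltin chloride.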

[9] = Tanguay_ZF_120hpf_SOMI_legacy: (Legacy) Oregon State University Tanguay Lab 120 Hour Post-fertilization zebrafish Assay for Somite Malformation (AID 2283647)
Procedure, shortened: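 Read-out: presence or absence of somite malformation in 120 hpf larvae, gain-of-signal relative to DMSO baseline. Embryos lacked chorion (pronase, 4 hpf) and were exposed statically from 6 hpf at 28C; dead larvae not scored.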

[10] = Tanguay_ZF_120hpf_PFIN_legacy: (Legacy) Oregon State University Tanguay Lab 120 Hour Post-fertilization zebrafish Assay for Pectoral Fin Malformation (AID 2283648);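 further: each larva judged yes or no for fin defect by brightfield with dead larvae skipped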
Procedure, shortened: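 Dechorionated Tropical 5D wild-type zebrafish embryos, one per well, statically exposed from 6 to 120 hpf at 28C with 0.64% DMSO final. Pectoral fin malformation scored present/absent by brightfield at 120 hpf; not scored in dead embryos.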

[11] = Tanguay_ZF_120hpf_CFIN_legacy: (Legacy) Oregon State University Tanguay Lab 120 Hour Post-fertilization zebrafish Assay for Caudal Fin Malformation (AID 2283649)
Procedure, shortened: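 Binary presence or absence of caudal fin malformation at 120 hpf, read by brightfield microscopy, with DMSO as baseline. Larvae came from 5D wild-type embryos exposed statically from 6 hpf at 28C after pronase dechorionation.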

[12] = Tanguay_ZF_120hpf_CIRC_legacy: (Legacy) Oregon State University Tanguay Lab 120 Hour Post-fertilization zebrafish Assay for Circulatory Malformation (AID 2283651)
Procedure, shortened: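 Using wild-type Tropical 5D zebrafish, we exposed dechorionated embryos from 6 to 120 hpf in embryo medium with 0.64% DMSO. Circulatory defects were scored as present or absent; 5uM trimethyltin chloride served as positive control.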

[13] = Tanguay_ZF_120hpf_TRUN_legacy: (Legacy) Oregon State University Tanguay Lab 120 Hour Post-fertilization zebrafish Assay for Truncated Body (AID 2283655)
Procedure, shortened: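 Truncated body is recorded as a binary endpoint at 120 hpf by brightfield imaging of wild-type 5D larvae. Exposure runs statically from 6 hpf at 28C with 0.64% DMSO; embryos dying earlier are not scored.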

[14] = read-out: kallikrein-3 (KLK3), KLK3 (gene 354); test: LTEA_HepaRG_KLK3: Life Technologies and Expression Analysis (LTEA) Assay for kallikrein-3 (KLK3) using HepaRG (AID 2283652; active means hit-call score of the fitted dose curve at least 0.9, where 1 is the maximum; inactive means score below 0.9); conditions: mRNA level, 48 h; actives raise or lower the signal
Procedure, shortened: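 Differentiated human HepaRG cells in serum-free induction medium exposed 48 h in duplicate, eight-point half-log series from 100 uM in 0.5% DMSO. KLK3 mRNA by qRT-PCR, normalised to ACTB, GAPDH, POLR2A; bidirectional fit versus DMSO.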

[15] = read-out: solute carrier (SLC22A6), SLC22A6 (gene 9356); test: LTEA_HepaRG_SLC22A6: Life Technologies and Expression Analysis (LTEA) Assay for solute carrier (SLC22A6) using HepaRG (AID 2283653; active means hit-call score of the fitted dose curve at least 0.9, where 1 is the maximum; inactive means score below 0.9); conditions: mRNA level, 48 h; actives raise or lower the signal
Procedure, shortened: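 Read-out is SLC22A6 transcript level by qRT-PCR, normalised to three housekeeping genes and fitted for gain or loss relative to 0.5% DMSO vehicle. Human HepaRG cells received chemicals at up to 100 uM for 48 h.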

[16] = read-out: solute carrier (SLC10A1), SLC10A1 (gene 6554); test: LTEA_HepaRG_SLC10A1: Life Technologies and Expression Analysis (LTEA) Assay for solute carrier (SLC10A1) using HepaRG (AID 2283657; active means hit-call score of the fitted dose curve at least 0.9, where 1 is the maximum; inactive means score below 0.9); conditions: mRNA level, 48 h; actives raise or lower the signal
Procedure, shortened: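 HepaRG cells (single lot) exposed 48 h in serum-free induction medium, 8-point half-log series from 100 uM top in 0.5% DMSO, duplicate. SLC10A1 mRNA by qRT-PCR normalised to ACTB, GAPDH, POLR2A; bidirectional fit versus DMSO.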

[17] = read-out: matrix metalloproteinase-1 (MMP1), MMP1 (gene 4312); test: LTEA_HepaRG_MMP1: Life Technologies and Expression Analysis (LTEA) Assay for matrix metalloproteinase-1 (MMP1) using HepaRG (AID 2283658; active means hit-call score of the fitted dose curve at least 0.9, where 1 is the maximum; inactive means score below 0.9); conditions: mRNA level, 48 h; actives raise or lower the signal
Procedure, shortened: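 HepaRG, ~100,000 cells/well, 48 h pre-culture; serum-free induction medium; test chemical 8 conc (max 100 uM, half-log), duplicate, 48 h; 0.5% DMSO; qRT-PCR MMP1, housekeeping-normalized; gain/loss fit vs DMSO.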

[18] = Tanguay_ZF_120hpf_TR_legacy: (Legacy) Oregon State University Tanguay Lab 120 Hour Post-fertilization zebrafish Assay for Touch Response (AID 2283667)
Procedure, shortened: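 Tropical 5D wild-type zebrafish embryos statically exposed to 120 hpf at 28°C, sealed and dark-covered, 0.64% DMSO final; touch response scored as present/absent by brightfield microscopy at 120 hpf. Trimethyltin chloride 5 uM positive control; dead embryos not scored.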

[19] = read-out: Cytochrome P450 (CYP24A1_1), CYP24A1 (gene 1591); test: LTEA_HepaRG_CYP24A1_1: Life Technologies and Expression Analysis (LTEA) Assay for Cytochrome P450 (CYP24A1_1) using HepaRG (AID 2283671; active means hit-call score of the fitted dose curve at least 0.9, where 1 is the maximum; inactive means score below 0.9); conditions: mRNA level, 48 h; actives raise or lower the signal
Procedure, shortened: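 Differentiated human HepaRG cells in serum-free induction medium, exposed 48 h in duplicate to eight half-log concentrations from 100 uM top, 0.5% DMSO. Transcript measured by TaqMan qRT-PCR, normalised to ACTB, GAPDH, POLR2A; bidirectional fitting versus DMSO.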

[20] = CCTE_Padilla_ZF_144hpf_TERATOSCORE: (Legacy) CCTE's 144 Hour Post-fertilization zebrafish Assay Teratoscore, Padilla Lab (AID 2283679; active means hit-call score of the fitted dose curve at least 0.9, where 1 is the maximum; inactive means score below 0.9;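 on AC50: zebrafish embryos with chorions exposed by immersion from 6-8 hpf to 5 dpf with daily renewal; teratogenicity score from eye scoring of death hatching and malformations at 144 hpf; higher score means more developmental defects relative to DMSO baseline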)
Procedure, shortened: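 Larvae scored by eye at 144 hpf for death, hatching and malformations after a day in clean Hanks'. Before that, daily-renewed exposure at 80 uM (0.4% DMSO, 26C) from roughly 6-8 hpf through 5 dpf, 4 embryos per chemical.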

Measured: AC50

O=C(CBr)c1ccc(O)cc1
inactive: [2]
active: [1] 6.82 µM and 5.72 µM

O=c1[nH]c(=O)n(Cl)c(=O)n1Cl
inactive: [1] | [2]

N#CS
inactive: [2] | [3] | [4]
active: [1] 10.6 µM and 8.87 µM

N#CCCC(Br)(C#N)CBr (centres undefined)
active: [5] 70.1 µM

OCCN(CCO)CCO
inactive: [6] | [7] | [8] | [9] | [10] | [11] | [12] | [13] | [4] | [5]
active: [3] 0.0236 µM

COC(=O)Nc1cccc(OC(=O)Nc2cccc(C)c2)c1
active: [1] 0.398 µM
inactive: [2]

CC(C)(C)c1ccccc1O
inactive: [6] | [7] | [8] | [9] | [10] | [11] | [12] | [13] | [1]
active: [2] 55.4 µM

O=C(CCl)Nc1ccccc1
active: [1] 16 µM

Cc1cc(C)cc(C)c1
not listed: [1] | [2] | [3] | [4] | [5] | [9] | [20]
inactive: all other assays above

Oc1c(Cl)cc(Cl)cc1Cl
active: [20] 3.97 µM
inactive: [6] | [7] | [9] | [10] | [11] | [12] | [13] | [18]

O=C(N[C@H]1CN2CCC1CC2)c1ccc2c(c1)OCCO2
inactive: [6] | [7] | [8] | [9] | [10] | [11] | [12] | [13]

CC(C)O.CC(C)O.OCCN(CCO)CCO.OCCN(CCO)CCO.[Ti]
inactive: [6] | [7] | [8] | [9] | [12] | [18] | [20] | [3]
active: [4] 74.1 µM | [5] 72.4 µM

Clc1cccc(Cl)c1Cl
inactive: [6] | [7] | [8] | [9] | [10] | [11] | [12] | [13] | [18]

CN(C)C(=S)S
inactive: [8] | [9] | [10] | [12] | [13] | [18]
active: [7] 3.42 µM | [1] 30.8 µM | [2] 8.68 µM | [20] 12.4 µM | [3] 66.3 µM | [4] 75.9 µM | [5] 71.7 µM

Nc1ccc(N)cc1
active: [1] 5.63 µM | [2] 32 µM

O=C(O)C1(c2ccc3c(c2)OC[C@H](Cc2ccc(-c4ccccc4)cc2)[C@H]3O)CCCC1
active: [1] 33.4 µM | [2] 13.3 µM | [20] 13.5 µM
inactive: [6] | [7] | [8] | [9] | [12] | [13] | [18]

N#Cc1cccnc1
inactive: [6] | [7] | [8] | [9] | [10] | [11] | [12] | [18]

CCCCCCCCCCCCOS(=O)(=O)O
active: [1] 28 µM and 48.7 µM | [2] 31.9 µM and 92.3 µM

CN(N=O)C(N)=O
active: [1] 58.9 µM
inactive: [2]

CCOP(=S)(OCC)SCS(=O)(=O)C(C)(C)C
active: [1] 43.8 µM
inactive: [2]

O=C1c2ccccc2C(=O)C1C(=O)C(c1ccccc1)c1ccc(Cl)cc1 (centres undefined)
active: [1] 32.4 µM | [2] 36.4 µM

O=S1(=O)OC(c2cc(Br)c(O)c(Br)c2)(c2cc(Br)c(O)c(Br)c2)c2ccccc21
active: [1] 25.9 µM | [2] 11.1 µM

Nc1ncn[nH]1
active: [1] 2.24 µM
inactive: [2] | [3] | [4] | [5]

O=C(NC(=O)c1c(F)cccc1F)Nc1ccc(Cl)cc1
active: [1] 25.4 µM
inactive: [2]

COc1ccccc1N
active: [1] 0.39 µM
inactive: [8] | [10] | [12] | [2] | [18]

COc1ccc(N)cc1
active: [1] 1.44 µM | [2] 4.71 µM

Oc1cc(Cl)c(Cl)cc1Cl
active: [20] 5.5 µM
inactive: [6] | [7] | [8] | [9] | [10] | [11] | [12] | [13] | [18]

N#CCC#N
inactive: [2]
active: [1] 7.66 µM

CCCCCCCCCCCCc1cccc(S(=O)(=O)O)c1
active: [1] 39.4 µM | [2] 30.4 µM | [20] 53 µM
inactive: [6] | [7] | [8] | [9] | [10] | [12] | [13] | [18]

Clc1cccc(Cl)c1
inactive: [6] | [7] | [9] | [10] | [12] | [13]

CCOP(=S)(OCC)O/N=C(\C#N)c1ccccc1
active: [1] 20.7 µM

CCCSP(=S)(OCC)Oc1ccc(SC)cc1 (centres undefined)
inactive: [1]

CCOc1ccc(N)cc1
active: [1] 1.75 µM | [2] 28.4 µM

O=[N+]([O-])c1ccc(Cl)c([N+](=O)[O-])c1
active: [5] 13.2 µM
